From PubChem BioAssay (NCATS)
Where “and” joins values, the source holds several entries; their conditions need not be identical. Identical values can stand only once. Inconclusive results are not listed. Unmarked numbers belong to inactive results. Calls of active or inactive are those of the source. Calls come from the whole dose curve; as a rule, active = well fitted activation curve with a large enough effect; inconclusive = small, poorly fitted or top-dose-only effect; inactive = no such curve, though single readings can be large or run the other way.

Target: Cellular tumor antigen p53 (Homo sapiens) (UniProt P04637)
Experiment: Primary qHTS for small molecule compounds that upregulate eGFP-tagged delta133p53alpha (in N-terminal) cells. (AID 2060322); note: nearly all actives have a fitted effect of over 75% in size;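 for activation: series mostly up to about 56 µM; 0% = DMSO vehicle and 100% = reference activator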
Conditions: NCI-H358 eGFP-delta133p53alpha fluorescence, 24 h; activation: stronger effect = higher value
In short: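 NCI-H358 cells pre-induced 24 h with 10 ng/ml doxycycline to express N-terminal eGFP-delta133p53alpha, then dosed 24 h at 37C without doxycycline; fixed, Hoechst-stained, GFP intensity by laser scanning cytometry, normalized to DMSO (0%) and 57.5 uM 5-azacytidine (100%).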
Potency is the fitted concentration of half-maximal effect.

Chain of Cellular tumor antigen p53 (Homo sapiens) (P04637 whole entry, looked up): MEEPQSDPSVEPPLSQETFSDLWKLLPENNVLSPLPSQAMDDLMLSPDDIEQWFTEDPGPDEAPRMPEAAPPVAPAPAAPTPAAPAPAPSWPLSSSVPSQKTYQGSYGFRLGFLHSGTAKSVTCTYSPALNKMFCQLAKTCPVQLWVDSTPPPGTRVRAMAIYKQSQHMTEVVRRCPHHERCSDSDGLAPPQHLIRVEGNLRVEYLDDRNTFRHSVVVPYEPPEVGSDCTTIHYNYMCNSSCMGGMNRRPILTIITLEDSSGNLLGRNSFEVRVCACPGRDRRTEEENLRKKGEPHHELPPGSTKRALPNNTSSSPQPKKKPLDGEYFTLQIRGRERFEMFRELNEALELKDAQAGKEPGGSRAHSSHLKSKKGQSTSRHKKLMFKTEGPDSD

| Compound | activation | Potency |
| --- | --- | --- |
| CN(C)c1cccc(Oc2cnc(Nc3cccc(O)c3)nc2)c1 | 2.86% |  |
| OC/C=C/C=C/[C@H]1Cc2cc(O)cc(O)c2O1 | 0.893% |  |
| C=C1C(=O)OC2C1CCC(=C)C1CC(OC(C)=O)C(=C)C12 (stereo not given) |  | 16.9 µM (active) |
| CCOC(=O)C1=C(N)Oc2ccc(Br)cc2C1C(C#N)C(=O)OCC (stereo not given) |  | 30.1 µM (active) |
| COc1cccc(-c2ccc(NC(=O)C3=C(C(=O)O)CCC3)c(F)c2)c1 | -4.2% and -13.4% |  |
| Cn1cc(Nc2cnccc2C(=O)O)c2cccnc21 | 4.33% |  |
| Cn1cc(-c2ccc3ncc(Cc4ccc5ncccc5c4)n3n2)cn1 | 15.2% and 9.55% |  |
| OC[C@@]1(O)CO[C@@H](OC[C@H]2O[C@@H](Oc3c[nH]c4ccccc34)[C@H](O)[C@@H](O)[C@@H]2O)[C@@H]1O | -5.34% |  |
| C=C1C(=O)OC2CC(C)=C(C(C)CCCO)C(O)C12 (stereo not given) | 7.14% |  |
| Clc1ncoc1-c1c[nH]c2ccccc12 | 11.5% |  |
| CC1=CC(=O)C(=C(C)C)CC2C(C)(O)CCC12O (stereo not given) | -8.93% |  |
| COc1ccc(-c2c(-c3cc(C(=O)O)ccn3)ncn2C)cc1 | -2.33% |  |
| O=C(OC1C=C(CO)C2C(OC3OC(CO)C(O)C(O)C3O)OC=CC12O)c1ccc(O)cc1 (stereo not given) | 12.2% |  |
| COc1ccc(-c2ccn(CC[C@](C)(C(=O)NO)S(C)(=O)=O)c(=O)c2)c(F)c1 | -16.3% |  |
| Cc1ccc(NC(=O)N2CCN(c3nc(N)nc4sc(-c5cccnc5)nc34)CC2)cc1 | 26.7% |  |
